Data as given in the supplement of paper PMC7380943.
Structures can show the parent of a compound that is named as a salt.

These molecules were tested on CLZ3 (HCA2 human fibroblast dual HR-NHEJ reporter) (assay: NHEJ repair efficiency (GFP+ cells) relative to control (log10 fold); higher = more non-homologous end joining). Settings: 5 µM; doxycycline 0.5 ug/mL.
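Wherever HR repair efficiency (tdTomato+ cells) relative to control is given: compound given one day before doxycycline, which switches on I-SceI endonuclease expression to create double-strand breaks within the integrated reporter.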
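Wherever NHEJ repair efficiency (GFP+ cells) relative to control is given: compound given one day ahead of doxycycline, which switches on I-SceI endonuclease to cut the chromosomally integrated reporter and create DSBs.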

Row | SMILES | NHEJ repair efficiency (log10)
1 | C=C[C@H]1CN2CC[C@]3(C(=O)Nc4ccccc43)[C@@H]2C[C@@H]1/C(=C\OC)C(=O)OC [Corynoxeine] | -0.123
2 | O=C1C=CC(=O)c2c(O)cccc21 [Juglone] | 0.0328
3 | CC1=C2C[C@H]3[C@@H](CC(=O)[C@H]4C[C@@H](O)CC[C@@]43C)[C@@H]2CC[C@]12O[C@@H]1C[C@H](C)CN[C@H]1[C@H]2C [Peimisine] | -0.0359
4 | COC[C@@]12CC[C@H](OC)[C@]34C(C([C@H](OC)[C@H]13)[C@]1(OC(C)=O)[C@H]3[C@@H](OC(=O)c5ccccc5)[C@](O)(C[C@H]34)[C@@H](OC)[C@@H]1O)N(C)C2 [Hypaconitine] | 0.0511
5 | O=C1CCC[C@@H]2[C@H]3CCCN4CCC[C@@H](CN12)[C@@H]34 [Matrine] | -0.00125
6 | CCN1C[C@]2(OC(=O)c3ccccc3NC(C)=O)CC[C@H](OC)[C@@]34[C@@H]2C[C@@H]([C@@H]13)[C@@]1(O)C[C@H](OC)[C@H]2C[C@@H]4[C@]1(O)[C@H]2OC [Lappaconitine] | 0.147
7 | C=C1[C@H]2C[C@@]3([C@@H]1O)[C@@H](CC2=O)[C@]12[C@@H]4C[C@H]3[C@H]1N(CC)C[C@]4(C)CC[C@@H]2O [Songorine] | -0.0383
8 | C[C@@H]1CCC=C2C(=O)C[C@H]3OOC(C)(C)[C@H]3[C@]21C [Nardosinone] | -0.0297

Each molecule was assayed on CLZ3 (HCA2 human fibroblast dual HR-NHEJ reporter) (assay: HR repair efficiency (tdTomato+ cells) relative to control (log10 fold); higher = more homologous recombination). Settings: 5 µM; doxycycline 0.5 ug/mL.

Row | SMILES | HR repair efficiency (log10)
9 | C[C@@H]1CC[C@H]2[C@@H](C)C(=O)O[C@@H]3O[C@@]4(C)CC[C@@H]1[C@]32OO4 [Artemisinin] | 0.328
10 | O=c1cccc2n1CC1CC2CN2CCCCC12 (centres undefined) [Thermopsine] | -0.25
11 | COC1=C[C@@H]2[C@@H]3Cc4ccc(OC)c(O)c4[C@]2(CCN3C)CC1=O [Sinomenine] | 0.274
12 | CCN1C[C@]2(COC)CC[C@H](O)C34C1C([C@H](OC)[C@@H]32)[C@]1(O)[C@@H]2[C@H]4CC([C@@H](OC)[C@@H]1O)[C@@H]2O [Fuziline] | 0.0271
13 | CC1(C)[C@H]2O[C@H]2[C@H]2[C@](C)(O)[C@@H]3CCC4[C@H](O)[C@@]3(C[C@@H](O)[C@@]21O)C[C@@]4(C)O [Rhodojaponin Iii] | 0.0481
14 | COc1c(C)c(O)cc2[o+]c(-c3ccccc3)ccc12.[O-][Cl+3]([O-])([O-])[O-] [Dracorhodin perochlorate] | 0.0436
15 | CN[C@@H](C)[C@H](O)c1ccccc1 [Ephedrine hydrochloride] | -0.0579
16 | C[C@H]1CC[C@H]2[C@H](C)[C@@H]3CC[C@@H]4[C@@H](C[C@H]5[C@H]4C[C@@H](O)[C@H]4C[C@@H](O)CC[C@@]45C)[C@@H]3CN2C1 [Hupehenine] | -0.0543
17 | C[C@@]12C[C@@H](c3ccoc3)OC(=O)[C@@H]1CC[C@]1(C)[C@H]2[C@@H]2C=C[C@@]1(O)C(=O)O2 [Columbin] | -0.0272
18 | O=C1C=CC[C@@H]2[C@H]3CCCN4CCC[C@@H](CN12)[C@@H]34 [Sophocarpine] | 0.165
19 | O=C(/C=C/c1ccccc1)OC[C@H]1O[C@@H](O[C@@H]2OC=C[C@H]3[C@H](O)[C@@H]4O[C@]4(CO)[C@@H]23)[C@H](O)[C@@H](O)[C@@H]1O [Picroside I] | -0.0261
20 | C/C=C/C#CC#C/C=C/c1ccco1 [Atractylodin] | 0.114
21 | C[C@H]1CCC2N(C1)C[C@H]1C3CC4[C@@H](CC(=O)C5C[C@@H](O)CC[C@@]54C)C3CCC1[C@]2(C)O (some centres undefined) [Peiminine] | 0.0963
22 | CCN1C[C@]2(COC)CC[C@H](O)[C@]34C1[C@H]([C@H](OC)[C@H]23)[C@@]1(O)C[C@H](OC)[C@H]2C[C@@H]4[C@@H]1[C@H]2O [Neoline] | -0.186
23 | CCN1C[C@]2(COC)[C@H](O)C[C@H](OC)[C@@]34[C@@H]5C[C@@]6(O)[C@H](OC(=O)c7ccccc7)[C@@H]5[C@@](OC(C)=O)([C@@H]([C@H](OC)[C@H]23)[C@@H]14)[C@@H](O)[C@@H]6OC [Aconitine] | 0.0783
24 | CCN1C[C@]2(COC)CC[C@H](OC)[C@]34C1[C@H]([C@H](OC)[C@H]23)[C@@]1(O)C[C@H](OC)[C@H]2C[C@@H]4[C@@H]1[C@H]2O [Chasmanine] | -0.00256

Row | SMILES | HR repair efficiency (log10)
25 | CCC(C)C(=O)O[C@@H]1[C@@H](OC(C)=O)[C@]2(C)[C@H](C(C)=O)CC[C@@]23O[C@]32CC[C@H]3C[C@@H](O[C@H]4C[C@@H](OC)[C@H](O[C@@H]5O[C@H](C)[C@@H](O)[C@@H](OC)[C@H]5O)[C@@H](C)O4)CC[C@]3(C)[C@@H]12 (some centres undefined) [Tenacissoside H] | 0.0233
26 | CCN1C[C@]2(COC)[C@H](O)C[C@H](OC)[C@@]34[C@@H]5C[C@@]6(O)[C@H](OC(=O)c7ccccc7)[C@@H]5[C@@](O)([C@@H]([C@H](OC)[C@H]23)[C@@H]14)[C@@H](O)[C@@H]6OC [Benzoylaconine] | 0.0403
27 | O=C(O)[C@@H]1[C@H](C(=O)O)[C@H]2CC[C@@H]1O2 [Endothall Disodium Salt] | 0.143
28 | CN(C)Cc1c[nH]c2ccccc12 [Gramine] | -0.0905
29 | COC[C@]12CN(C)[C@@H]3[C@@H]4[C@H](OC)[C@H]1[C@@]3([C@@H](OC)C[C@H]2O)[C@@H]1C[C@@]2(O)[C@H](OC(=O)c3ccccc3)[C@@H]1[C@]4(OC(C)=O)[C@@H](O)[C@@H]2OC [Mesaconitine] | 0.0192
30 | COc1cc2c(cc1O)C[C@@H]1NCCc3cc(OC)c(O)c-2c31 [Norisoboldine] | -0.0981
31 | CCN1C[C@@]2(COC)[C@H]3[C@@H](OC)[C@H]4C1[C@]3([C@@H](OC)C[C@H]2OC(C)=O)[C@@H]1C[C@@]2(O)[C@H](OC(=O)c3ccccc3)[C@@H]1[C@]4(OC(C)=O)[C@@H](O)[C@@H]2OC [Acetylaconitine] | -0.0667
32 | C=C[C@H]1CN2CC[C@]3(C(=O)Nc4ccccc43)[C@@H]2C[C@@H]1/C(=C\OC)C(=O)OC [Corynoxeine] | -0.139
33 | O=C1C=CC(=O)c2c(O)cccc21 [Juglone] | -0.281
34 | CC1=C2C[C@H]3[C@@H](CC(=O)[C@H]4C[C@@H](O)CC[C@@]43C)[C@@H]2CC[C@]12O[C@@H]1C[C@H](C)CN[C@H]1[C@H]2C [Peimisine] | -0.00991
35 | COC[C@@]12CC[C@H](OC)[C@]34C(C([C@H](OC)[C@H]13)[C@]1(OC(C)=O)[C@H]3[C@@H](OC(=O)c5ccccc5)[C@](O)(C[C@H]34)[C@@H](OC)[C@@H]1O)N(C)C2 [Hypaconitine] | 0.0965
36 | O=C1CCC[C@@H]2[C@H]3CCCN4CCC[C@@H](CN12)[C@@H]34 [Matrine] | -0.0371
37 | CCN1C[C@]2(OC(=O)c3ccccc3NC(C)=O)CC[C@H](OC)[C@@]34[C@@H]2C[C@@H]([C@@H]13)[C@@]1(O)C[C@H](OC)[C@H]2C[C@@H]4[C@]1(O)[C@H]2OC [Lappaconitine] | 0.0273
38 | C=C1[C@H]2C[C@@]3([C@@H]1O)[C@@H](CC2=O)[C@]12[C@@H]4C[C@H]3[C@H]1N(CC)C[C@]4(C)CC[C@@H]2O [Songorine] | 0.115
39 | C[C@@H]1CCC=C2C(=O)C[C@H]3OOC(C)(C)[C@H]3[C@]21C [Nardosinone] | -0.0118
